Measurements published in the supplement of paper PMC4709259.
Counter-ions that a name gives are not always drawn. ± gives the standard deviation.

Each compound was assayed on Jurkat (assay: mean cell size (FSC-A) relative to DMSO control (fraction of control); higher = larger cells). Settings: 48 h.
Outline: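 Jurkat cells seeded at 600 cells/µl were incubated 1 h, then exposed for 48h to the Enzo Screen-Well FDA Approved Drug Library v2.0 at 25µM in 0.9% (v/v) final DMSO. Drugs that cut counts below 20% of controls were diluted 10-fold and retested, down to 25nM. Cell count and mean cell size (forward scatter area) were read on an Accuri C6 flow cytometer, relative to solvent-only controls. Plates held 6-12 controls; values are means of 3 biological replicates.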
`CCOC(=O)CC(SP(=S)(OC)OC)C(=O)OCC` (centres undefined) [Malathion] (concentration: 25 µM) gave a mean cell size of 0.916 ± 0.041. `CC[C@@H](CO)NC(=O)[C@@H]1C=C2c3cccc4[nH]cc(c34)C[C@H]2N(C)C1` [Methylergonovine Maleate] (concentration: 25 µM) showed a mean cell size of 1.01 ± 0.016. `CC(C)c1cccc(C(C)C)c1O` [Propofol] (concentration: 25 µM) showed a mean cell size of 0.972 ± 0.025. Work on `Cc1cccc([C@H](C)c2c[nH]cn2)c1C` [Dexmedetomidine·HCl] (concentration: 25 µM) yielded a mean cell size of 0.942 ± 0.06. Work on `NC(=O)C[S+]([O-])C(c1ccccc1)c1ccccc1` (centres undefined) [Modafinil (Schedule Iv)] (concentration: 25 µM) yielded a mean cell size of 0.968 ± 0.014. `CN1C(=O)CC(=O)N(c2ccccc2)c2cc(Cl)ccc21` [Clobazam] (concentration: 25 µM) showed a mean cell size of 0.984 ± 0.032. For `NCC1(CC(=O)O)CCCCC1` [Gabapentin] (concentration: 25 µM), the mean cell size was 0.943 ± 0.02. Work on `COc1cc2c(cc1OC)C1CC(=O)C(CC(C)C)CN1CC2` (centres undefined) [Tetrabenazine] (concentration: 25 µM) yielded a mean cell size of 0.921 ± 0.031. `O=C1Nc2ccc(Cl)cc2C(c2ccccc2Cl)=NC1O` (centres undefined) [Lorazepam] (concentration: 25 µM) was tested, and the mean cell size was 0.927 ± 0.03. For `CCN(C(C)=O)c1cccc(-c2ccnc3c(C#N)cnn23)c1` [Zaleplon] (concentration: 25 µM), the mean cell size was 1 ± 0.059. For `COc1ccc(C(CN(C)C)C2(O)CCCCC2)cc1` (centres undefined) [Venlafaxine·HCl] (concentration: 25 µM), the mean cell size was 0.987 ± 0.021. For `CC(C)C[C@H]1C(=O)N2CCC[C@H]2[C@]2(O)O[C@](NC(=O)[C@@H]3C=C4c5cccc6[nH]c(Br)c(c56)C[C@H]4N(C)C3)(C(C)C)C(=O)N12` [Bromocriptine Mesylate] (concentration: 25 µM), the mean cell size was 0.939 ± 0.031. `COC[C@@H](NC(C)=O)C(=O)NCc1ccccc1` [Lacosamide] (concentration: 25 µM) was tested, and the mean cell size was 0.927 ± 0.067. Compound `CC1C=CC=CCCC=CC=CC=CC=CC(OC2OC(C)C(O)C(N)C2O)CC2OC(O)(CC(O)C(O)CCC(O)CC(O)CC(O)CC(=O)OC(C)C(C)C1O)CC(O)C2C(=O)O` (centres undefined) [Nystatin] (concentration: 25 µM) has a mean cell size of 0.8944 ± 0.0084. `Oc1ccc2c(c1)[C@@]13CCCC[C@@]1(O)[C@@H](C2)N(CC1CCC1)CC3` [Butorphanol-(+)-Tartrate (Schedule Iv)] (concentration: 25 µM) showed a mean cell size of 0.952 ± 0.049. For `O=c1[nH]c2ccccc2n1C1CCN(CCCC(c2ccc(F)cc2)c2ccc(F)cc2)CC1` [Pimozide] (concentration: 2.5 µM), the mean cell size was 1.08 ± 0.033. With `Oc1ccc2c3c1O[C@H]1[C@@H](O)CC[C@@]4(O)[C@@H](C2)N(CC2CCC2)CC[C@]314` [Nalbuphine·HCl Dihydrate] (concentration: 25 µM) the mean cell size was 0.955 ± 0.048. In the case of `CN1[C@@H]2CC[C@H]1C[C@@H](OC(=O)C(CO)c1ccccc1)C2` (some centres undefined) [Atropine Sulfate Monohydrate] (concentration: 25 µM), the mean cell size is reported as 0.974 ± 0.017. With `N[C@@H]1C[C@H]1c1ccccc1.N[C@H]1C[C@@H]1c1ccccc1` [Tranylcypromine Hemisulfate] (concentration: 25 µM) the mean cell size was 0.926 ± 0.0078. In the case of `O=P1(N(CCCl)CCCl)NCCCO1` (centres undefined) [Cyclophosphamide (Free Base)] (concentration: 25 µM), the mean cell size is reported as 1.01 ± 0.051. In the case of `Cn1c(CCCC(=O)O)nc2cc(N(CCCl)CCCl)ccc21` [Bendamustine·HCl] (concentration: 25 µM), the mean cell size is reported as 1.26 ± 0.022. For `O=[N+]([O-])O[C@H]1CO[C@H]2[C@@H]1OC[C@H]2O[N+](=O)[O-]` [Isosorbide Dinitrate] (concentration: 25 µM), the mean cell size was 0.945 ± 0.023. Compound `NCCCNCCSP(=O)(O)O` [Amifostine] (concentration: 25 µM) has a mean cell size of 0.95 ± 0.036. With `O=C1Nc2ccc(Cl)cc2C(c2ccccc2)=NC1O` (centres undefined) [Oxazepam] (concentration: 25 µM) the mean cell size was 0.938 ± 0.029. `N[C@@H](Cc1ccc(N(CCCl)CCCl)cc1)C(=O)O` [Melphalan] (concentration: 250 nM) was tested, and the mean cell size was 1.02 ± 0.022. `CC(O)(CS(=O)(=O)c1ccc(F)cc1)C(=O)Nc1ccc(C#N)c(C(F)(F)F)c1` (centres undefined) [Bicalutamide] (concentration: 25 µM) showed a mean cell size of 0.973 ± 0.027. `CC(C)N(CCC(C(N)=O)(c1ccccc1)c1ccccn1)C(C)C` (centres undefined) [Disopyramide] (concentration: 25 µM) gave a mean cell size of 0.985 ± 0.041. With `CN1CCN(C(=O)O[C@H]2c3nccnc3C(=O)N2c2ccc(Cl)cn2)CC1` [Eszopiclone] (concentration: 25 µM) the mean cell size was 1.01 ± 0.025. For `COc1cc2c(c(OC)c1OC)-c1ccc(OC)c(=O)cc1[C@@H](NC(C)=O)CC2` [Colchicine] (concentration: 25 nM), the mean cell size was 0.967 ± 0.026. For `NCC(CC(=O)O)c1ccc(Cl)cc1` (centres undefined) [Baclofen] (concentration: 25 µM), the mean cell size was 0.985 ± 0.044. `COc1cccc(C2(O)CCCCC2CN(C)C)c1` (centres undefined) [Tramadol·HCl] (concentration: 25 µM) showed a mean cell size of 0.938 ± 0.042. For `CCN(C)C(=O)Oc1cccc([C@H](C)N(C)C)c1` [Rivastigmine Tartrate] (concentration: 25 µM), the mean cell size was 1.01 ± 0.022. `N.N.[Cl][Pt][Cl]` [Cisplatin (Cis-Diamineplatinum(Ii) Dichloride )] (concentration: 25 µM) was tested, and the mean cell size was 1.043 ± 0.0024. `CC[C@@H](C(N)=O)N1CCCC1=O` [Levetiracetam] (concentration: 25 µM) showed a mean cell size of 0.968 ± 0.018.
